In PubChem BioAssay:
The source made the active and inactive calls. Unless noted, no rule for the calls is given here.

Columns and labels:
[1] = A549 cell viability effects, profiling panel, calcein-AM fluorescence, 48 h, basal (AID 1162); settings: higher = more signal; also: test concentration not given here
[2] = adipocyte viability effects, profiling panel, cell-based, 3T3-L1 adipocytes, calcein-AM fluorescence, 48 h, basal (AID 1163); settings: 3T3-L1 adipocytes viability, higher = more signal; also: test concentration not given here
[3] = HepG2 cell viability effects, profiling panel, calcein-AM fluorescence, 48 h, basal (AID 1164); settings: higher = more signal; also: test concentration not given here
[4] = MM1S cell viability effects, profiling panel, calcein-AM fluorescence, 48 h, basal (AID 1165); settings: higher = more signal;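 also: viability of MM1S multiple myeloma cells under basal unstimulated conditions; test concentration not given here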
[5] = basal RPMI8226 viability, no added stimulus, profiling panel, cell-based, calcein-AM fluorescence, 48 h, PK04 Diversity Set (AID 1166); settings: RPMI8226 myeloma viability, higher = more signal;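 also: cells grown under basal conditions without added stimulus; test concentration not given here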
[6] = basal HepG2 mitochondrial membrane potential changes, profiling panel, cell-based, JC-1 fluorescence, 24 h, 100 nL compound (AID 1167); settings: higher = more signal; also: test concentration not given here
[7] = basal 3T3-L1 adipocyte mitochondrial potential changes, profiling panel, cell-based, JC-1 fluorescence, 3T3-L1 adipocytes, 24 h, 100 nL compound (AID 1168); settings: JC-1 mitochondrial fluorescence, higher = more signal, called active from +8 up or from −8 down; also: test concentration not given here
[8] = basal RPMI8226 mitochondrial membrane potential changes, profiling panel, cell-based, JC-1 fluorescence, 24 h, 100 nL compound (AID 1169); settings: RPMI8226 myeloma, JC-1 mitochondrial potential fluorescence, higher = more signal; also: test concentration not given here
[9] = basal MM1S mitochondrial membrane potential changes, profiling panel, cell-based, JC-1 fluorescence, 24 h, 100 nL compound (AID 1170); settings: higher = more signal; also: test concentration not given here
[10] = A549 lung cancer cell viability effects, profiling panel, resazurin fluorescence, 24 h, PK04 Diversity Set (AID 1171); settings: higher = more signal, called active from +8 up or from −8 down; also: test concentration not given here
[11] = HepG2 liver cancer cell viability effects, profiling panel, resazurin fluorescence, 24 h, PK04 Diversity Set (AID 1172); settings: higher = more signal; also: test concentration not given here
[12] = basal S. cerevisiae growth modulation, no modifier, primary screen, OD600, strain BY4716, 24 h, basal condition (AID 1173); settings: OD600, 24 h, higher = more signal, called active from +8 up or from −8 down
[13] = MM1S myeloma cell viability, profiling panel, resazurin fluorescence, basal, 24 h, PK04 Diversity Set (AID 1174); settings: higher = more signal, called active from +8 up or from −8 down;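 also: MM1S multiple myeloma cell line; test concentration not given here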
[14] = target: Dihydroorotate dehydrogenase (quinone), mitochondrial (Plasmodium falciparum (isolate 3D7)) (UniProt Q08210); experiment: PfDHODH enzyme inhibitors, primary screen, biochemical, C-terminal His tag, absorbance 600 nm (AID 1175); settings: DCIP absorbance 600 nm, higher = more signal, called active from +8 up or from −8 down;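 also: recombinant parasite enzyme with a five histidine tag at its C terminus; test concentration not given here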
[15] = P. aeruginosa biofilm formation inhibitors, primary screen, strain PAO1, LB-PBS medium, absorbance 600 nm (AID 1176); also: test concentration not given here; settings: P. aeruginosa PAO1 growth/biofilm, A600, 12 h; higher = more signal
[16] = S. cerevisiae RM11-1a growth modifiers, primary screen, strain RM11-1a, OD600, basal, 24 h (AID 1177); settings: OD600, 24 h, higher = more signal, called active from +8 up or from −8 down;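 also: cultures grown under basal conditions with no added stressor; test concentration not given here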
[17] = E. coli acrAB mutant growth effects, primary screen, E. coli filamentation inducers, strain DRC39, OD650, 24 h (AID 1178); settings: higher = more signal, called active from +8 up or from −8 down;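 also: growth measured as culture turbidity by optical density at 650 nm; test concentration not given here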
[18] = E. coli acrAB mutant growth effects, primary screen, E. coli filamentation inducers, strain DRC39, OD650, 48 h (AID 1179);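 also: screen aims at cell division blockers that make cells filament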; settings: E. coli DRC39 delta-acrAB growth, higher = more signal, called active from +8 up or from −8 down
[19] = RPMI8226 myeloma cell viability, profiling panel, resazurin fluorescence, basal, 24 h, PK04 Diversity Set (AID 1180); settings: higher = more signal;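 also: RPMI8826 multiple myeloma cell line at 5000 cells per well; test concentration not given here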
[20] = target: E3 ubiquitin-protein ligase XIAP (Homo sapiens) (UniProt P98170); experiment: XIAP binders, primary screen, biophysical, small-molecule microarray, fluorescence 635 nm (AID 1181); settings: small-molecule microarray binding, higher = more signal;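 also: score merges 667 nm emission and signal to noise over triplicate slides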
Sequence of E3 ubiquitin-protein ligase XIAP (Homo sapiens) (P98170 whole entry, looked up): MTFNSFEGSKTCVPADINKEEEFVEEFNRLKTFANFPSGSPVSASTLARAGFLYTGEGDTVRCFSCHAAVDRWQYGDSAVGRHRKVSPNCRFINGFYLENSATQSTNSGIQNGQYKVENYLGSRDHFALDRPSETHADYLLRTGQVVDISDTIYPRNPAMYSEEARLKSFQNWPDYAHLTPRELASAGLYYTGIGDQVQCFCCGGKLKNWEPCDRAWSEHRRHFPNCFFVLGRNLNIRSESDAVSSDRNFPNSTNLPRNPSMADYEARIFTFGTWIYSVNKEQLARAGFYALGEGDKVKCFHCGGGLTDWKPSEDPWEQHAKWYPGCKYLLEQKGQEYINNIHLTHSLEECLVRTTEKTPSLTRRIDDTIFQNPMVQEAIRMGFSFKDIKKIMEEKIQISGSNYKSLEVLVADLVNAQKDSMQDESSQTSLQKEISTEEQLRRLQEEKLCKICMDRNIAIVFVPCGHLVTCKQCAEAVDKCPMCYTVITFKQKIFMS

Sequence of Dihydroorotate dehydrogenase (quinone), mitochondrial (Plasmodium falciparum (isolate 3D7)) (Q08210 whole entry, looked up): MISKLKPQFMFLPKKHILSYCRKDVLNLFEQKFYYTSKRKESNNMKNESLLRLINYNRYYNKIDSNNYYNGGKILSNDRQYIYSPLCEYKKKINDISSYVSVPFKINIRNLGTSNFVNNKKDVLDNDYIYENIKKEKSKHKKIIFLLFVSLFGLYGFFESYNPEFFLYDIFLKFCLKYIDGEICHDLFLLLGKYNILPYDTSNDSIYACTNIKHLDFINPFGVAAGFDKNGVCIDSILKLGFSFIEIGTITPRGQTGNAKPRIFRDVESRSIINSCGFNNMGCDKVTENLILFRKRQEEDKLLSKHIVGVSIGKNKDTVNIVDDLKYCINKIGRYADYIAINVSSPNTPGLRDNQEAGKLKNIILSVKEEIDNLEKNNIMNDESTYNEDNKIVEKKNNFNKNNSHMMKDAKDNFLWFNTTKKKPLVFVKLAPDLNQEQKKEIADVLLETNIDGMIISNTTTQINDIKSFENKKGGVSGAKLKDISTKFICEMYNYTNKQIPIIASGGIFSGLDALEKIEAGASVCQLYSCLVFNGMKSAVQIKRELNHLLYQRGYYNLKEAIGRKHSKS

Compound	z-score [1]	z-score [2]	z-score [3]	z-score [4]	z-score [5]	z-score [6]	z-score [7]	z-score [8]	z-score [9]	z-score [10]	z-score [11]	z-score [12]	z-score [13]	composite z-score [14]	z-score [15]	z-score [16]	z-score [17]	z-score [18]	z-score [19]	composite z-score [20]
C=C(COC)C(=O)CC[C@H](OC(=O)c1ccccc1-c1ccccc1C(=O)O)c1ccc(OCCO)cc1	-0.127	1.06	-0.626	-1.85	-0.385	-0.271	-0.328 (inactive)	-0.463	0.463	-0.276 (inactive)	-0.381	0.142 (inactive)	-0.288 (inactive)	-0.575 (inactive)	1.3 (inactive)	-0.386 (inactive)	-0.752 (inactive)	-0.561 (inactive)	-0.7	0.0223
CCC[C@@H]1C[C@@]1(CCC)[C@@H](NC(=O)c1cccs1)c1ccc(Cl)cc1	-0.162	-0.608	-0.892	-2.77	-4.78	-0.52	0.028 (inactive)	-0.000314	-0.386	4.94 (inactive)	1.82	-0.779 (inactive)	1.19 (inactive)	-0.118 (inactive)	0.852 (inactive)	0.235 (inactive)	0.279 (inactive)	0.372 (inactive)	2.95	-0.193
CN(C)CCCN1C(=O)[C@@]2(Cc3ccccc31)c1ccccc1C(=O)N(Cc1ccccc1)[C@H]2c1ccc(CO)cc1	0.483	1.16	0.128	0.38	-2.79	0.343	-0.407 (inactive)	-0.484	-1.28	0.726 (inactive)	1.18	0.225 (inactive)	1.04 (inactive)	-6.03 (inactive)	0.587 (inactive)	-0.549 (inactive)	0.672 (inactive)	-0.245 (inactive)	0.246	-0.176
COC(=O)c1c(CC[C@@H](CO)NC(=O)N[C@@H](C)Cn2cc(C3(O)CCCC3)nn2)oc(C(C)=O)c1C(=O)OC	0.329	1.45	-0.299	-2.1	-0.371	-0.428	1.04 (inactive)	-0.357	0.932	-0.514 (inactive)	-1.1	-0.724 (inactive)	-0.345 (inactive)	-3.31 (inactive)	0.0793 (inactive)	-0.429 (inactive)	-0.0257 (inactive)	-0.687 (inactive)	-0.88	-0.184
N#Cc1ccc(NN2C(C(O)c3ccco3)C=CC3C(=O)N(c4ccccc4)C(=O)C32)cc1 (stereo not given)	-0.121	-0.908	1.26	-0.372	-0.197	-0.764	-0.829 (inactive)	0.45	0.121	-0.2 (inactive)	-0.674	-0.36 (inactive)	-0.512 (inactive)	0.0512 (inactive)	1.07 (inactive)	0.293 (inactive)	-2.14 (inactive)	-2.13 (inactive)	-0.607	0.0794
CC(C)C(CO)N1C(=O)[C@@H]2[C@H]3C(=O)OCC=C[C@H]3OC23C=CCN(CCN2CCOCC2)C(=O)[C@@H]13 (stereo not given in full)	-0.334	-0.347	-0.434	-0.201	0.372	-0.982	-0.648 (inactive)	0.237	0.105	-0.324 (inactive)	-0.173	0.306 (inactive)	-0.505 (inactive)	0.395 (inactive)	-0.814 (inactive)	1.21 (inactive)	-0.934 (inactive)	-1.06 (inactive)	-0.371	-0.518
CC(C)(C)OC(=O)CC[C@@]1(C(=O)N2CCCCC2)N=C(c2ccc(OCCCO)cc2)O[C@@H]1c1ccccc1N=[N+]=[N-]	0.611	-0.351	0.733	-0.993	-2.16	1.52	3.17 (inactive)	-1.1	-0.993	-0.328 (inactive)	-0.254	0.601 (inactive)	-1.73 (inactive)	0.27 (inactive)	-0.279 (inactive)	0.879 (inactive)	0.264 (inactive)	1.36 (inactive)	-0.408	-0.0474
Cc1ccc(S[C@]2(C(=O)O)CC(=O)N(C3CCCCC3)[C@@H]2c2ccc(CO)cc2)cc1	-0.0959	-0.753	0.952	-0.634	0.761	0.318	0.144 (inactive)	-0.148	-0.776	-0.345 (inactive)	-0.628	-1.74 (inactive)	0.0977 (inactive)	0.234 (inactive)	0.512 (inactive)	-0.332 (inactive)	0.643 (inactive)	1.48 (inactive)	0.273	-0.0031
C[N+](C)(C)CCCC[C@@H]1NC(=O)[C@@H]2C[C@H](C(=O)NCCCCCNC(=O)CS)[C@H](c3cccc(OCCO)c3)N2C1=O	0.884	-0.0052	0.289	-0.0724	-1.31	1.8	-0.364 (inactive)	0.245	-0.243	0.764 (inactive)	0.839	-0.385 (inactive)	0.223 (inactive)	1.09 (inactive)	-0.199 (inactive)	0.342 (inactive)	0.461 (inactive)	0.983 (inactive)	0.228	-0.0562
